Reference: PubChem BioAssay (NCATS)
Records with an inconclusive call do not appear. Active and inactive are the calls of the source. Calls come from the whole dose curve; as a rule, active = well fitted curve in the direction sought with a large enough effect; inconclusive = small, poorly fitted or top-dose-only effect, or another doubt; inactive = no such curve, though single readings can be large; an effect the other way counts as inactive or inconclusive.

Target: Glucagon-like peptide 1 receptor (Homo sapiens) (UniProt P43220)
Assay: qHTS of GLP-1 Receptor Agonists: LOPAC Validation (AID 624148);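 note: higher luminescence signal means agonism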
Details: GLP-1R agonist cell assay; series mostly up to 46.1 µM
Summary of the method: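 HEK293 cells stably co-expressing a cAMP-responsive luciferase reporter and a hypersensitive GLP-1R were plated 12 h at 37 °C and exposed to compounds for 4-6 hr at 37 °C, 5% CO2. Luminescence was read 12 min after adding detection reagent.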

Sequence of Glucagon-like peptide 1 receptor (Homo sapiens) (P43220 whole entry, looked up): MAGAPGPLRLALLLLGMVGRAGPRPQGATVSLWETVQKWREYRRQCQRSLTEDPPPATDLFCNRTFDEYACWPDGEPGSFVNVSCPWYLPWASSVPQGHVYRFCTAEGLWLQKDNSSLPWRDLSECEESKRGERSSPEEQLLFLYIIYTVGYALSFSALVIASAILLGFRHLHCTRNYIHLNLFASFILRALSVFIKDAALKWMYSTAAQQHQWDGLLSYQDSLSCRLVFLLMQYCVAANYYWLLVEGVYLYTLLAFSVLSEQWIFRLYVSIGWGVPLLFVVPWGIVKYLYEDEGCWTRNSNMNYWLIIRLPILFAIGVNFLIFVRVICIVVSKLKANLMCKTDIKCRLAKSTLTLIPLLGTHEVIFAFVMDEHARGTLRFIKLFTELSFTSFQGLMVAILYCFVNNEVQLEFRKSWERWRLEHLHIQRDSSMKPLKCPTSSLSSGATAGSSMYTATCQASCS

Compound | outcome
CCO/C([O-])=N/c1c[n+](N2CCOCC2)no1 | inactive
NC(=O)c1cn(Cc2c(F)cccc2F)nn1 | inactive
CN(C)CC[C@@H](c1ccc(Br)cc1)c1ccccn1 | inactive
CC(=O)OC(C)C[N+](C)(C)C (stereo not given) | inactive
CC(=O)OCC1=C(C(=O)O)N2C(=O)[C@@H](NC(=O)Cc3cccs3)[C@H]2SC1 | inactive
CSc1ccc(C(=O)c2[nH]c(=O)[nH]c2C)cc1 | inactive
CNC1(C)C2CCC(C2)C1(C)C (stereo not given) | inactive
CCCOc1ccccc1-c1nc2n[nH]nc2c(=O)[nH]1 | inactive
CCc1cccc(N(C)C(N)=Nc2cccc3ccccc23)c1 | inactive
CC[N+](C)(C)c1cccc(O)c1 | inactive
CN1C(=O)CC[C@H]1c1cccnc1 | inactive
NC(N)=N/N=C/c1c(Cl)cccc1Cl | inactive
CN(C)C(=O)Oc1cccc([N+](C)(C)C)c1 | inactive
CCCN(CCC)CCc1cccc2c1CC(=O)N2 | inactive
O=C(O)CN(CCOCCOCCN(CC(=O)O)CC(=O)O)CC(=O)O | inactive
CCCNC(C)C(=O)Nc1ccccc1C (stereo not given) | inactive
O=C(O)CP(=O)(O)O | inactive
CCNC(=O)N1CCN(CCCC(c2ccc(F)cc2)c2ccc(F)cc2)CC1 | inactive

Compound | outcome
CN1C[C@H](C(=O)N[C@]2(C)O[C@@]3(O)[C@@H]4CCCN4C(=O)[C@H](Cc4ccccc4)N3C2=O)C[C@@H]2c3cccc4[nH]cc(c34)C[C@H]21 | inactive
NC/C=C/C(=O)O | inactive
NC1=NCC2c3ccccc3Cc3ccccc3N12 (stereo not given) | inactive
C=CCc1ccccc1OCC(O)CNC(C)C (stereo not given) | inactive
O=C(O)CN(CCN(CC(=O)O)CC(=O)O)CCN(CC(=O)O)CC(=O)O | inactive
O=C1CC2(CCCC2)CC(=O)N1CCCCN1CCN(c2ncccn2)CC1 | inactive
CCCN(CCC)C(=O)C(CCC(=O)O)NC(=O)c1ccccc1 (stereo not given) | inactive
Cc1nnc(SCC2=C(C(=O)O)N3C(=O)[C@@H](NC(=O)Cn4cnnn4)[C@H]3SC2)s1 | inactive
COCCc1ccc(OCC(O)CNC(C)C)cc1 (stereo not given) | inactive
CC(=O)Oc1cc(C(C)C)c(OCCN(C)C)cc1C | inactive
COC(=O)C1=C(C)NC(C)=C(C(=O)OC(C)(C)CN(C)CCC(c2ccccc2)c2ccccc2)C1c1cccc([N+](=O)[O-])c1 (stereo not given) | inactive
COc1cc(C(=O)OCCCN2CCCN(CCCOC(=O)c3cc(OC)c(OC)c(OC)c3)CC2)cc(OC)c1OC | inactive
CN(C)C(=O)Oc1ccc[n+](C)c1 | inactive
CCCC(C(=O)OCCN(CC)CC)(c1ccccc1)c1ccccc1 | inactive
CCCN1C[C@H](CSC)C[C@@H]2c3cccc4[nH]cc(c34)C[C@H]21 | inactive
COc1ccc([C@@H]2Sc3ccccc3N(CCN(C)C)C(=O)[C@@H]2OC(C)=O)cc1 | inactive
Fc1ccc(C(c2ccc(F)cc2)N2CCN(C/C=C/c3ccccc3)CC2)cc1 | inactive

System: not listed separately
Assay: qHTS of Nrf2 Activators: LOPAC Validation (AID 624149)
Details: Nrf2/ARE reporter cell assay; series mostly up to 46.1 µM
Summary of the method: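 AREc32 cells carrying an ARE-driven firefly luciferase were grown overnight in OPTI-MEM with 5% FBS, then exposed to compounds for 24 hr at 37 deg C. Luciferase signal was read after 30 min with Steady-Glo at RT.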

Compound | outcome
CCO/C([O-])=N/c1c[n+](N2CCOCC2)no1 | inactive
NC(=O)c1cn(Cc2c(F)cccc2F)nn1 | inactive
CN(C)CC[C@@H](c1ccc(Br)cc1)c1ccccn1 | inactive
CC(=O)OC(C)C[N+](C)(C)C (stereo not given) | inactive
CC(=O)OCC1=C(C(=O)O)N2C(=O)[C@@H](NC(=O)Cc3cccs3)[C@H]2SC1 | inactive
CSc1ccc(C(=O)c2[nH]c(=O)[nH]c2C)cc1 | inactive
CNC1(C)C2CCC(C2)C1(C)C (stereo not given) | inactive
CCCOc1ccccc1-c1nc2n[nH]nc2c(=O)[nH]1 | inactive
CCc1cccc(N(C)C(N)=Nc2cccc3ccccc23)c1 | inactive
CC[N+](C)(C)c1cccc(O)c1 | inactive
CN1C(=O)CC[C@H]1c1cccnc1 | inactive
NC(N)=N/N=C/c1c(Cl)cccc1Cl | inactive
CN(C)C(=O)Oc1cccc([N+](C)(C)C)c1 | inactive
CCCN(CCC)CCc1cccc2c1CC(=O)N2 | inactive
O=C(O)CN(CCOCCOCCN(CC(=O)O)CC(=O)O)CC(=O)O | inactive
CCCNC(C)C(=O)Nc1ccccc1C (stereo not given) | inactive
O=C(O)CP(=O)(O)O | inactive
CCNC(=O)N1CCN(CCCC(c2ccc(F)cc2)c2ccc(F)cc2)CC1 | inactive

Compound | outcome
CN1C[C@H](C(=O)N[C@]2(C)O[C@@]3(O)[C@@H]4CCCN4C(=O)[C@H](Cc4ccccc4)N3C2=O)C[C@@H]2c3cccc4[nH]cc(c34)C[C@H]21 | inactive
NC/C=C/C(=O)O | inactive
NC1=NCC2c3ccccc3Cc3ccccc3N12 (stereo not given) | inactive
C=CCc1ccccc1OCC(O)CNC(C)C (stereo not given) | inactive
O=C(O)CN(CCN(CC(=O)O)CC(=O)O)CCN(CC(=O)O)CC(=O)O | inactive
O=C1CC2(CCCC2)CC(=O)N1CCCCN1CCN(c2ncccn2)CC1 | inactive
CCCN(CCC)C(=O)C(CCC(=O)O)NC(=O)c1ccccc1 (stereo not given) | inactive
Cc1nnc(SCC2=C(C(=O)O)N3C(=O)[C@@H](NC(=O)Cn4cnnn4)[C@H]3SC2)s1 | inactive
COCCc1ccc(OCC(O)CNC(C)C)cc1 (stereo not given) | inactive
CC(=O)Oc1cc(C(C)C)c(OCCN(C)C)cc1C | inactive
COC(=O)C1=C(C)NC(C)=C(C(=O)OC(C)(C)CN(C)CCC(c2ccccc2)c2ccccc2)C1c1cccc([N+](=O)[O-])c1 (stereo not given) | inactive
COc1cc(C(=O)OCCCN2CCCN(CCCOC(=O)c3cc(OC)c(OC)c(OC)c3)CC2)cc(OC)c1OC | inactive
CN(C)C(=O)Oc1ccc[n+](C)c1 | inactive
CCCC(C(=O)OCCN(CC)CC)(c1ccccc1)c1ccccc1 | inactive
CCCN1C[C@H](CSC)C[C@@H]2c3cccc4[nH]cc(c34)C[C@H]21 | inactive
COc1ccc([C@@H]2Sc3ccccc3N(CCN(C)C)C(=O)[C@@H]2OC(C)=O)cc1 | inactive
Fc1ccc(C(c2ccc(F)cc2)N2CCN(C/C=C/c3ccccc3)CC2)cc1 | inactive
